Assay results reported in PubChem BioAssay (NCATS).
Values joined by “and” are separate entries in the source; they are usually repeats but may differ in a detail not shown here. Equal entries are not always repeated. Inconclusive results are not listed. Where a call stands in place of a potency, no number is given. More than one record can exist for a structure, and the calls need not agree. Active and inactive are the calls of the source. Unless noted, calls come from the whole dose curve; as a rule, active = well fitted curve in the direction sought with a large enough effect; inconclusive = small, poorly fitted or top-dose-only effect, or another doubt; inactive = no such curve, though single readings can be large; an effect the other way counts as inactive or inconclusive.

Columns and labels:
[1] = biological target: Rap guanine nucleotide exchange factor 3 (Homo sapiens) (UniProt O95398); experiment: Confirmatory qHTS for antagonist of cAMP-regulated guanine nucleotide exchange factor 3 (EPAC1) (AID 1645880); note: nearly all actives have a fitted effect of over 55% in size
Method in brief: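 Nucleotide exchange uses 100 nM EPAC1, 250 nM RAP1B-BODIPY-GDP and 50 uM GDP, with compounds in a concentration-titration series. After 5 min at room temperature, fluorescence (480 nm ex/540 nm em) is read every 5 min for 30 min. Data are normalized to control ATA and DMSO.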

[2] = biological target: Rap guanine nucleotide exchange factor 3 (Homo sapiens) (UniProt O95398); experiment: Confirmatory qHTS for agonist of cAMP-regulated guanine nucleotide exchange factor 3 (EPAC1) (AID 1645881);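 note: EPAC1 catalysed release of BODIPY-GDP from Rap1B seen as fluorescence loss; nearly all actives have a fitted effect of over 75% in size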
[3] = biological target: Rap guanine nucleotide exchange factor 4 (Homo sapiens) (UniProt Q8WZA2); experiment: Confirmatory qHTS for agonist of cAMP-regulated guanine nucleotide exchange factor 4 (EPAC2) (AID 1645884);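 note: nucleotide exchange releases bodipy-GDP from Rap1 and this lowers its fluorescence; nearly all actives have a fitted effect of over 65% in size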
[4] = biological target: Rap guanine nucleotide exchange factor 4 (Homo sapiens) (UniProt Q8WZA2); experiment: Confirmatory qHTS for antagonist of cAMP-regulated guanine nucleotide exchange factor 4 (EPAC2) (AID 1645885); note: nearly all actives have a fitted effect of over 25% in size; note: potency is the fitted concentration of half-maximal effect
[5] = NCATS anti-infectives library activity on HEK293 viability as a counter-qHTS vs the C. elegans viability qHTS (AID 1745854);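 note: HEK293 cells exposed to compounds for 24 hr before the viability read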
Method in brief: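 Cytotoxicity in human HEK293 cells is measured by ATP-dependent CellTiter-Glo luminescence following a 24 hr incubation with titrated library compounds at 37C. Top final concentration is 41.7 uM.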

[6] = Viability counterscreen for antagonist of constitutive androstane receptor (CAR) against the NCATS DSHEA and TCM libraries (AID 1794837);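 note: compound exposure lasted 24 h before viability reading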
Method in brief: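 HepG2-CYP2B6-hCAR cells, 2,500/well, were exposed 24 hr at 37C to substances together with 48 uM CITCO (final). Viability was read as CellTiter-Fluor fluorescence (Ex/Em 405/540 nm) after 1 hr.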

[7] = Viability counterscreen for agonist of constitutive androstane receptor (CAR) against the NCATS DSHEA and TCM libraries (AID 1794838);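 note: HepG2 cells with CYP2B6 reporter and hCAR plus 0.75 µM PK11195 antagonist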
Method in brief: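 HepG2-CYP2B6-hCAR cells (2,500/well) treated 24 h at 37C with compounds plus 0.75 uM PK11195; viability read by CellTiter-Fluor fluorescence, Ex/Em 405/540 nm.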

[8] = biological target: Nuclear receptor subfamily 1 group I member 3 (Homo sapiens) (UniProt Q14994); experiment: Primary qHTS for agonist of constitutive androstane receptor (CAR) against the NCATS DSHEA and TCM libraries (AID 1794839);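 note: HepG2 cells expressing human CAR with a CYP2B6 reporter plus PK11195 antagonist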
Method in brief: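 HepG2-CYP2B6-hCAR cells, 2,500/well, attached 5 h, then dosed with 0.75 µM PK11195 (final) for 24 h at 37 °C. Luciferase luminescence read (ONE-Glo); CellTiter-Fluor viability (Ex/Em 405/540 nm) in same wells; CITCO positive control.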

[9] = NCATS anti-infectives library activity on the primary C. elegans qHTS viability assay (AID 1745855; calls by dose curve); conditions: C. elegans worm area imaging, day 7; at 41.8 µM (top of the series)
Method in brief: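 Viability is taken from GFP fluorescence of PE254-GFP-FLuc C. elegans imaged by laser cytometry over 7 days. Ten L1 worms per well grow at 21 °C on TOP10 E. coli capsules with titrated compound; levamisole marks toxicity.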

[10] = biological target: Rap guanine nucleotide exchange factor 3 (Homo sapiens) (UniProt O95398); experiment: Counterscreen qHTS for antagonist of cAMP-regulated guanine nucleotide exchange factor 3 (EPAC1) (AID 1645888);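 note: fluorescence loss as bound BODIPY-GDP is released from Rap1B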
Method in brief: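 Rap1B–BODIPY-GDP (250 nM) with 50 uM GDP; compounds pin-transferred to 9.74 nM–152 uM final (activator) or from 7.32 nM upwards (inhibitor). Fluorescence Ex/Em 480/540 nm read at 5 and 30 min, then after adding cAMP or buffer, at room temperature.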

Chain of Rap guanine nucleotide exchange factor 3 (Homo sapiens) (O95398 whole entry, looked up): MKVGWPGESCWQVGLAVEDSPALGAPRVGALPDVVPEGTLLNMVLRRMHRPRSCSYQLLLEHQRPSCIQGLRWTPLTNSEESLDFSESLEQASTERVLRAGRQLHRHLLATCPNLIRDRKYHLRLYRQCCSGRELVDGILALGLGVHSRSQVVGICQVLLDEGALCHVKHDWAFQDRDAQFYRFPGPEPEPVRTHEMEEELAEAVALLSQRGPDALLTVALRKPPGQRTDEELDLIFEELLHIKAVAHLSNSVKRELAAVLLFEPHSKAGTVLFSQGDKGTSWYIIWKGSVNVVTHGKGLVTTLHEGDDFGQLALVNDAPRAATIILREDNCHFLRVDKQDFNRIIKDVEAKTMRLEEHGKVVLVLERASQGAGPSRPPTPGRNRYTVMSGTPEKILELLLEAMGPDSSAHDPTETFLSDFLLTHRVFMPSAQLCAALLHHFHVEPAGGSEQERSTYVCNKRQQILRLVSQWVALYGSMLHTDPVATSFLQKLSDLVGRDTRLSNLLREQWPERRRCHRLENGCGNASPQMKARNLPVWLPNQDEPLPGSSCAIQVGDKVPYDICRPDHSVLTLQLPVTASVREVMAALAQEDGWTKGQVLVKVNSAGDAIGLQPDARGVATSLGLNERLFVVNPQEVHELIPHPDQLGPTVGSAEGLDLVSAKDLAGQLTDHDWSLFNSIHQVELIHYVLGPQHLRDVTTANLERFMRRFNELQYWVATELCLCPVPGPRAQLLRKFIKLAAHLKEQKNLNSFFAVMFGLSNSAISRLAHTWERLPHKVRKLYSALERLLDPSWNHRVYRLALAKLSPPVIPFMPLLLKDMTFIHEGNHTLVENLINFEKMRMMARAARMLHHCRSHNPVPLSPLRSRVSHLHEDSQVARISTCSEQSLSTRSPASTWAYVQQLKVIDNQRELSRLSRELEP
Chain of Rap guanine nucleotide exchange factor 4 (Homo sapiens) (Q8WZA2 whole entry, looked up): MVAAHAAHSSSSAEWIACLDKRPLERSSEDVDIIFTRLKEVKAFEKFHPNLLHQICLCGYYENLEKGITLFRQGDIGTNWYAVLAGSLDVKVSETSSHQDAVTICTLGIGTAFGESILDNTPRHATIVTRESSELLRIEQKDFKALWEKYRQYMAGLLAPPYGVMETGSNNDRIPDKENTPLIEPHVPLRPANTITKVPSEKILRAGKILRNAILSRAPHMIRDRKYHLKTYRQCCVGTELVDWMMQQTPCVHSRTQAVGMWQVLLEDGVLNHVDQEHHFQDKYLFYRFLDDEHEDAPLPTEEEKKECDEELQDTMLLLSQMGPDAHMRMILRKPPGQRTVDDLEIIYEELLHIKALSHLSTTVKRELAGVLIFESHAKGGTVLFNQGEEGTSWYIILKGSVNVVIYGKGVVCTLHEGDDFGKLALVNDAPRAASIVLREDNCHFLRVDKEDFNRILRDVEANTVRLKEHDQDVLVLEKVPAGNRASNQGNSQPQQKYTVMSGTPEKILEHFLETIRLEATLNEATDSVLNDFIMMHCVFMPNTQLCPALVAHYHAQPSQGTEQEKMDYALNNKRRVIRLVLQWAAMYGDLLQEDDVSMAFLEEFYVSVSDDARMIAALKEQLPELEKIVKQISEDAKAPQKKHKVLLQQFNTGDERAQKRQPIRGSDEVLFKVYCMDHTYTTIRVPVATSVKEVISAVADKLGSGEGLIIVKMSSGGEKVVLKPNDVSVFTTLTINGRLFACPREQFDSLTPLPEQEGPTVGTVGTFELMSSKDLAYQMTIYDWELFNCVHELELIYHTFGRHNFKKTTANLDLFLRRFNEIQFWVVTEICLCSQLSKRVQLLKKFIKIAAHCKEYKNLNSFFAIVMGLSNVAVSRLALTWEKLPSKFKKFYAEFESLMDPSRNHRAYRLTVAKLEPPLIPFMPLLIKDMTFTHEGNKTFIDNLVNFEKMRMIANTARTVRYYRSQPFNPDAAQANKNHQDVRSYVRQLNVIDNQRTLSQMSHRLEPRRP
Chain of Nuclear receptor subfamily 1 group I member 3 (Homo sapiens) (Q14994 whole entry, looked up): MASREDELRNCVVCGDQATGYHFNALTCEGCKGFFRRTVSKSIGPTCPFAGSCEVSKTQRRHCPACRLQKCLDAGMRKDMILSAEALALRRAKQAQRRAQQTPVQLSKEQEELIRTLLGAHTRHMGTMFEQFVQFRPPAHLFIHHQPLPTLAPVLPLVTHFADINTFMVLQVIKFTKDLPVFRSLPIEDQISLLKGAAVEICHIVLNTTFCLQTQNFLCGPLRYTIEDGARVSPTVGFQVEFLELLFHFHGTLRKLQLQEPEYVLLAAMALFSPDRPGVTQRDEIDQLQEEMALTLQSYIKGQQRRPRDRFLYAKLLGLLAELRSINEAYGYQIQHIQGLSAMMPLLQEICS

CC1(C)[C@@H](OC(=O)CCC(=O)O)CC[C@]2(C)[C@H]3C(=O)C=C4[C@@H]5C[C@@](C)(C(=O)O)CC[C@]5(C)CC[C@@]4(C)[C@]3(C)CC[C@@H]12
outcome [1]: inactive | outcome [2]: inactive | outcome [3]: inactive | Potency [4]: 4.21 µM (active) and 4.13 µM (active)

O=C1c2cccc(O)c2C(=O)c2c(O)cccc21
outcome [5]: inactive

O=C(O)CCCCC1CCSS1 (stereo unspecified)
outcome [5]: inactive

NC(=O)NC1NC(=O)NC1=O (stereo unspecified)
outcome [1]: inactive | outcome [2]: inactive | outcome [3]: inactive | Potency [4]: inactive | outcome [6]: inactive | outcome [7]: inactive | outcome [8]: inactive

CCOC(=O)[C@H](CCc1ccccc1)N[C@@H](C)C(=O)N1Cc2cc(OC)c(OC)cc2C[C@H]1C(=O)O
outcome [5]: inactive | outcome [9]: inactive

Cc1ccc(C(C)C)c(O)c1
outcome [6]: inactive | outcome [7]: inactive | outcome [8]: inactive

COc1ccc2cc(CCC(C)=O)ccc2c1
outcome [1]: inactive | outcome [2]: inactive | outcome [3]: inactive | Potency [4]: 8.79 µM (active) and inactive | outcome [10]: inactive | outcome [5]: inactive

CCN[C@H]1CN(CCCOC)S(=O)(=O)c2sc(S(N)(=O)=O)cc21
outcome [5]: inactive

CC(=O)N[C@H]1[C@H]([C@H](O)[C@H](O)CO)OC(C(=O)O)=C[C@@H]1N=C(N)N
outcome [5]: inactive

NCc1ccc(S(N)(=O)=O)cc1
outcome [5]: inactive | outcome [9]: inactive

C=CCOc1ccccc1OCC(O)CNC(C)C (stereo unspecified)
outcome [5]: inactive

OCc1ccc(Cl)cc1Cl
outcome [5]: inactive

CC(C)=CCC[C@@](C)(O)[C@H]1CC=C(C)CC1
outcome [6]: inactive | outcome [7]: inactive | outcome [8]: inactive

O=C(O)CCCc1ccccc1
outcome [5]: inactive

Cc1cc(O)cc(C)c1Cl
outcome [5]: inactive

O=c1[nH]c(=O)n([C@H]2C[C@H](O)[C@@H](CO)O2)cc1I
outcome [5]: inactive
